# Most compounds without a hit are left out; they make up all but 10% or so of the library.
# Gal4-VP16 FLuc – Gal4-VP16 reporter inhibition counter-screen; Drosophila S2 Gal4-VP16 UAS-luciferase, luminescence, 20 h; Potency, µM (series often up to 53.6 µM), without a hit: top-dose activity, negative = inhibition, hits mostly inhibitors; 310,000 tested, 3.5% active; AID 2546;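 further: Gal4-VP16 expression switched on by copper sulfate through the metallothionein promoter; on the % scale 0 is the no-effect control and ±100 the full control effect; nearly all actives have a fitted effect of over 50% in size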
# KB-V1 MDR tox – KB-V1 MDR subline cytotoxicity | 400,000 tested, 3.4% active | KB-V1 MDR cells viability, CellTiter-Glo, 72 h | Potency, µM (highest dose often 46.1 µM), most hits filed as cytotoxic; further: on the % scale 0 is the no-effect control and ±100 the full control effect; nearly all actives have a fitted effect of over 60% in size
#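 Drug-selected KB-V1 cells, grown in DMEM lacking phenol red with 10% FBS, receive compound titrations; after three days at 37 degrees C, surviving cell ATP is quantified by CellTiter-Glo luminescence and responses normalized and curve-fitted.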
# KB-3-1 tox – KB-3-1 parental cell cytotoxicity | KB-3-1 viability, CellTiter-Glo ATP luminescence, 72 h | 400,000 tested, 1.4% active | AID 1347075 | Potency, µM (titrated, usually from 46.1 µM), most hits filed as cytotoxic; further: on the % scale 0 is the no-effect control and ±100 the full control effect; nearly all actives have a fitted effect of over 60% in size
#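 Using CellTiter-Glo luminescence, growth of non-resistant KB-3-1 adenocarcinoma cells is assessed 72 h after pin-tool compound addition at 37 °C. Normalized responses across the concentration series yield fitted curves.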
# RORgamma inh – inhibitors of mouse ROR gamma transcriptional activity. Drosophila S2 Gal4-RORgamma UAS-luciferase reporter, 20 h. P51450. Potency, µM (doses to about 53.6 µM), inactives show at the top dose activity change, negative = inhibition, usual class: inhibitors. 310,000 tested, 5.4% active; further: on the % scale 0 is the no-effect control and ±100 the full control effect; nearly all actives have a fitted effect of over 60% in size
# Target sequence (P51450 whole entry, looked up, the tested form may be a part): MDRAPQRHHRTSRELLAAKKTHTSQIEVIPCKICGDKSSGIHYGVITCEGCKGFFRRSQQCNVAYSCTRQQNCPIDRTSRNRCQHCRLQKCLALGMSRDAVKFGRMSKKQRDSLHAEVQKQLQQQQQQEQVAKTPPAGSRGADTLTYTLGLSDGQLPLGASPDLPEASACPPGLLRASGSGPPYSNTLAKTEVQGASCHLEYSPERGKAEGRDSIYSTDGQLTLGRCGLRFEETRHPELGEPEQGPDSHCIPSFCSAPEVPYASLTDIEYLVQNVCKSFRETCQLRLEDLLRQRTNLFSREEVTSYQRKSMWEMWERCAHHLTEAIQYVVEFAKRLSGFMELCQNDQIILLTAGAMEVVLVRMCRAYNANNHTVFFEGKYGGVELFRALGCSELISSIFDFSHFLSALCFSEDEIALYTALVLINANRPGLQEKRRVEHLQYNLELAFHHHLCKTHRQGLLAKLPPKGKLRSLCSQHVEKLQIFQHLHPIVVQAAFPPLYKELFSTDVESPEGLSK
#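 ROR gamma transcriptional activity was tracked as Gal4-UAS luciferase output in stably transfected Drosophila Schneider cells, with compound added 1 hr before 700 uM copper sulfate induction and a 20 hr ambient-temperature incubation.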
# SW480 rerep – inducers of DNA re-replication in SW480 colon cancer cells | SW480 DNA re-replication, Hoechst DNA content imaging, 48 h | Potency, µM (top dose mostly 46.1 µM), without a hit: at the highest dose re-replication activation, usual class: activators | 340,000 tested, 1.8% active | AID 624297; further: % of control where 0% means no effect; nearly all actives have a fitted effect of over 55% in size
#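 250 cells/well; 23 nL cpd via pin tool; 48 hr, 37 C, 5% CO2; Hoechst 40 min; imager read of total nuclear intensity, ex 405/em 500-530 nm.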
# MCF10A rerep – DNA re-replication induction in MCF 10a cells | MCF 10A DNA re-replication, Hoechst nuclear intensity, 48 h | Potency, µM (titrated, usually from 46.1 µM), without a hit: at the top dose activity, positive = re-replication, hits mostly activators | 350,000 tested, 2.9% active | AID 624296; further: % of control where 0% means no effect; nearly all actives have a fitted effect of over 50% in size
# * hit, by the source's call; i = inactive; ? = inconclusive; nt = not tested or not shown; [ ] = another dose, or the depositor's remark. The call rests on the fitted dose curve; in most records, active means well fitted curve in the direction sought with a large enough effect; inconclusive means small, poorly fitted or top-dose-only effect, or another doubt; inactive means no such curve, though single readings can be large; an effect the other way counts as inactive or inconclusive. Potency means the concentration at half of the fitted maximal effect.
SMILES,Gal4-VP16 FLuc,KB-V1 MDR tox,KB-3-1 tox,RORgamma inh,SW480 rerep,MCF10A rerep
O=C(c1ccco1)N1CCC2(CC1)CN(c1cccc(-c3ccccc3)c1)C2,-28.7%,nt,nt,13.7%,nt,nt
O=C(Nc1nccs1)c1cc2c(s1)CCCCC2,7.94µM*,?,?,25.9%,1.8%,-2.0%
CCC(C)NC(=O)Nc1ccc(Br)cc1 (centres undefined),11.5%,i,i,6.2%,-7.8%,1.0%
c1ccc(CN2CCN(c3nc(-c4ccccc4)nc(-n4ccnc4)n3)CC2)cc1,?,?,?,14.1µM*,20.6µM*,?
CCNC(=S)NNc1nc(N2CCOCC2)nc(N2CCOCC2)n1,-3.3%,i,i,-0.8%,4.0%,-6.1%
Cc1ccc(N2CCN(C(=O)CNS(=O)(=O)c3ccc(Br)s3)CC2C)cc1 (centres undefined),-4.6%,2.31µM*,?,?,-6.3%,?
COc1ccc(NC(=O)c2ccccc2OCC(=O)Nc2ccc(Br)cc2)cc1,nt,i,i,nt,nt,nt
CCOc1ccc(CNC(=O)CCn2c(=O)oc3ccccc32)cc1,-2.8%,23.1µM*,i,0.4%,4.2%,7.3%
CCN(CC)NC(=S)Nc1ccccc1,?,i,i,3.16µM*,8.7%,-5.2%
O=C(NNC(=S)NC(=O)c1cccs1)c1ccc(O)cc1,11.2µM*,i,i,7.94µM*,?,10.5%
Cc1ccc(NC(=S)N2CCCCC2CO)cc1C (centres undefined),?,i,i,7.94µM*,-5.6%,-0.3%
CC(=O)C1CCC2C3CCC4=CC(=O)CCC4(C)C3(F)C(O)CC12C (centres undefined),nt,5.17µM*,?,nt,-9.3%,16.9%
CC(C)Cc1cc(C(=O)N2N=C(C(F)F)CC2(O)C(F)F)c2ccccc2n1 (centres undefined),23.5%,i,i,-4.4%,-0.3%,?
COc1ccc(NC(=O)c2cnc[nH]2)cc1,nt,i,?,nt,nt,nt
Cc1ccccc1CNC(=O)c1ccc2c(c1)c(C)c(C)n2C,nt,i,i,nt,nt,nt
CSc1ncnc2c1ncn2CCCNCc1ccccn1,nt,i,?,nt,nt,nt
CN1CCN(C(=O)c2ccc(Oc3ccc([N+](=O)[O-])cc3)cc2)CC1,-8.2%,?,i,57.9%,-0.3%,15.6%
CCN(CC)CCn1c(NCc2cccc(OC)c2)nc2ccccc21,-8.1%,i,i,5.62µM*,-2.3%,0.5%
Cc1cc(C)n(CCc2nc3c4ccccc4nc(N4CCN(c5ccccc5)CC4)n3n2)n1,nt,i,i,nt,nt,nt
Cc1nc2cc(N3CCN(C)CC3)c(NC(=O)Cc3ccccc3)cc2c(=O)n1Cc1ccccc1,?,i,i,7.08µM*,-9.9%,7.9%
Cc1nc2cc(-c3ccccc3)nn2c(C)c1CCC(=O)NCc1cccc(Cl)c1,nt,i,i,nt,nt,nt
CCc1ccn2cc(-c3cc(-c4ccccc4)no3)nc2c1,-11.6%,?,?,2.3%,?,3.1%
Cc1ccccc1Cn1c(CN2CCc3ccccc3C2)nc2c1c(=O)n(C)c(=O)n2C,-12.7%,23.1µM*,i,-0.9%,1.7%,14.7%
COc1cccc(C(=O)NNc2nc(C)cc(C)n2)c1,-0.8%,?,i,-7.3%,0.517µM*,?
O=C(N[C@@H](Cc1ccccc1)C(=O)OCc1ccccc1)c1nc[nH]c1C(=O)N1CCN(c2ccccc2)CC1,?,i,i,10µM*,23.2%,?
SMILES,Gal4-VP16 FLuc,KB-V1 MDR tox,KB-3-1 tox,RORgamma inh,SW480 rerep,MCF10A rerep
O=C1C(N2CCOCC2)=C(n2nnc3ccccc32)C(=O)c2ccccc21,5.62µM*,4.11µM*,i,5.01µM*,?,?
O=C(/C=C/c1ccco1)Nc1nc(-c2ccccn2)cs1,11.2µM*,i,i,2.82µM*,?,136.7%
COc1ccc(CNc2ccc(C(=O)O)cc2)cc1,0.631µM*,i,i,1.26µM*,?,?
COc1ccc(-c2cc(-c3ccc(OC)cc3)[nH]n2)cc1,2µM*,i,i,1.26µM*,4.9%,?
Oc1c(-c2cc(-c3ccco3)[nH]n2)ccc2ccccc12,14.1µM*,i,i,6.31µM*,1.4%,12.8%
COc1ccc(OCCOc2ccc(N(C)S(=O)(=O)c3ccccc3)cc2)cc1,nt,i,i,nt,2.9%,10.8%
O=C(Nc1nnc(-c2cccnc2)o1)c1cccc([N+](=O)[O-])c1,1.12µM*,nt,nt,0.794µM*,nt,nt
Cn1cccc1/C=C1\SC(=S)N(NC(=O)c2ccccc2)C1=O,4.7%,i,i,?,-3.9%,12.0%
COc1ccc(NC(=O)C2CCCO2)cc1 (centres undefined),10.7%,i,i,-25.7%,-1.6%,15.5%
COc1ccc(Cl)cc1NC(=O)COC(=O)C1COc2ccccc2O1 (centres undefined),nt,i,i,nt,7.2%,-1.8%
Cc1ccc(-c2cc(C(=O)n3cnc4ccccc43)c3ccccc3n2)cc1C,12.6µM*,i,i,10µM*,-2.9%,15.3%
O=C(CSc1ccc2ccccc2n1)NC1CC1,nt,i,?,nt,-6.2%,4.3%
O=C(/C=C/c1ccco1)Nc1ccccn1,-28.3%,?,5.8µM*,-44.8%,5.17µM*,14.6µM*
O=C(CCS(=O)(=O)c1nc(-c2cccs2)cc(C(F)(F)F)n1)Nc1ccc(OC(F)(F)F)cc1,nt,i,i,nt,nt,nt
CC[C@@]1(O)C(=O)OCc2c1cc1n(c2=O)Cc2cc3c(CN(C)C)c(O)ccc3nc2-1,?,?,?,?,?,-50.4%
Oc1ccc(F)c2cccnc12,4.47µM*,i,i,2.82µM*,?,?
CCOc1cccc(C(=O)Nc2ccc(N(CC)CC)cc2)c1,1.6%,i,?,16.7%,18.4µM*,18.4µM*
COc1ccc(NC(=S)Nc2ccccn2)c(OC)c1,-2.7%[0.365 µM],?,?,1.26µM*,2.8%,10.5%
CC(=O)O[C@@H]1C(=O)[C@@]2(C)[C@H](O)C[C@H]3OC[C@]3(OC(C)=O)[C@@H]2[C@H](OC(=O)c2ccccc2)[C@@]2(O)C[C@H](OC(=O)[C@@H](O)[C@@H](NC(=O)c3ccccc3)c3ccccc3)C(C)=C1C2(C)C (stereo in doubt),-19.9%[17 µM],nt,nt,?,nt,nt
O=C(Nc1ccccc1N1CCCCC1)c1ccc(Cl)c([N+](=O)[O-])c1,-5.6%,i,i,9.9%,8.0%,?
